A selection: hits, their analogues and other compounds. The true share with any hit is near 17%.
ClpP mod: qHTS Assay for Activators of ClpP; ATP-dependent Clp protease proteolytic subunit (Bacillus subtilis (strain 168)), P80244; Potency, µM (top dose mostly 57.5 µM); 1.9% of 340,000 active; purified B. subtilis ClpP, FRET peptide cleavage, 20 min; active = well fitted falling curve with a large enough effect; inconclusive = small, poorly fitted or top-dose-only effect; inactive = no such curve, though single readings can be large or run the other way; note: the source files actives as falling curves though it sought activators and does not explain the sign; nearly all actives have a fitted effect of over 65% in size
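Buffer: 100 mM Tris/HCl pH8, 100 mM KCl, 0.05% low protease BSA, 2.5% glycerol, 0.01% Tween-20. ClpP 10 microg/mL final; 20 min RT; delta FRET normalized to ADEP and DMSO controls.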
DT40 TDP1 CPT: qHTS for Inhibitors of human tyrosyl-DNA phosphodiesterase 1 (TDP1): qHTS in cells in presence of CPT | AID 686979, 2013 | Potency, µM (highest dose often 46.2 µM), usual class: inhibitors | 12% of 420,000 active | chicken DT40 Tdp1-/-;hTDP1 cells + 20 nM CPT, ATP luminescence, 48 h; note: nearly all actives have a fitted effect of over 55% in size
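Chicken DT40 Tdp1-/- cells stably complemented with human TDP1 were seeded at 400 cells/well in medium containing 20 nM camptothecin, exposed to pin-transferred compounds, and grown at 37 °C for at least 48 hr. Viability was read as ATP luminescence.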
TDP1 block: qHTS Assay for Inhibitors of Tyrosyl-DNA Phosphodiesterase (TDP1); recombinant TDP1, AlphaScreen DNA substrate cleavage; Potency, µM (doses to about 130 µM), actives largely listed as inhibitors; 0.28% of 350,000 active; note: nearly all actives have a fitted effect of over 40% in size
Target sequence (Q9NUW8 whole entry, looked up): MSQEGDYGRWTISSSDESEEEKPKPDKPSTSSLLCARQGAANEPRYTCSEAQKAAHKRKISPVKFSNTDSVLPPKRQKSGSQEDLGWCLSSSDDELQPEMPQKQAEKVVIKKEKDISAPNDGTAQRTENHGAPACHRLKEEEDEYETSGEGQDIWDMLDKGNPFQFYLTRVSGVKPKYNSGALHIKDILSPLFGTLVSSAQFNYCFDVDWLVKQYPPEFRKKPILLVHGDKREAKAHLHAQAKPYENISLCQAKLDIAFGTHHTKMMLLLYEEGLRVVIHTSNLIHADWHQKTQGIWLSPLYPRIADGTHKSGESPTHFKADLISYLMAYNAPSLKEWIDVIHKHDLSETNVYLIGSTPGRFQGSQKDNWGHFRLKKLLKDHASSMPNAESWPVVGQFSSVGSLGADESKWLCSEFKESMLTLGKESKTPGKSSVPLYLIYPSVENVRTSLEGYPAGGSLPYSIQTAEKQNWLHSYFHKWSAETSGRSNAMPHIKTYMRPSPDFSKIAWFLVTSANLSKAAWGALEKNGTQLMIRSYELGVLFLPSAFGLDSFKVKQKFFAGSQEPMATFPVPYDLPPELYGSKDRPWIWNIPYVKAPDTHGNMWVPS
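Compounds were preincubated with Tdp1 (1 nM final) for 15 min at room temperature before substrate (15 nM final) started a 5 min reaction; beads (10 ug/ml final) were then added for 10 min before AlphaScreen detection.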
DT40 TDP1 no CPT: qHTS for Inhibitors of human tyrosyl-DNA phosphodiesterase 1 (TDP1): qHTS in cells in absence of CPT; DT40 Tdp1-/- hTDP1 cells, no CPT, ATP luminescence, 48 h; Potency, µM (titrated, usually from 46.2 µM), usual class: inhibitors; 15% of 420,000 active; AID 686978, 2013; note: nearly all actives have a fitted effect of over 55% in size
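No-CPT arm: Tdp1-/-;hTDP1 DT40 cells (400/well) plus compounds, incubated ≥48 hr at 37 °C. Readout CellTiter-Glo luminescence.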
Large screens that a line does not name were inactive. Unless noted, calls come from the whole dose curve; as a rule, active = well fitted curve in the direction sought with a large enough effect; inconclusive = small, poorly fitted or top-dose-only effect, or another doubt; inactive = no such curve, though single readings can be large; an effect the other way counts as inactive or inconclusive.

O=C(CSCn1nnc2c(=O)[nH]c(Cc3ccc(F)cc3)nc21)Nc1cccc(C(F)(F)F)c1	DT40 TDP1 CPT inconclusive, DT40 TDP1 no CPT inconclusive
Cc1noc(C)c1-c1ccc(C(=O)NCC(C)C)c2occc12	DT40 TDP1 CPT inconclusive, DT40 TDP1 no CPT inconclusive (no result: TDP1 block)
Cc1nc2ccccc2c2c(N)c3ccccc3n12	DT40 TDP1 CPT inconclusive, DT40 TDP1 no CPT 21µM (no result: ClpP mod)
Cc1cc(C(=O)CN2C(=O)C(=O)N(Cc3ccccc3)C2=O)c(C)n1CC1COc2ccccc2O1 (configuration not stated)	DT40 TDP1 no CPT 18.4µM (no result: ClpP mod)
COc1ccc(C2c3cc(OC)c(OC)cc3Cc3c4cc(OC)c(OC)cc4cc[n+]32)cc1OC (configuration not stated)	DT40 TDP1 CPT inconclusive, DT40 TDP1 no CPT inconclusive (no result: ClpP mod)
CCC(=O)N1CCc2cc(S(=O)(=O)CCC(=O)Nc3ccc(OC(F)(F)F)cc3)ccc21	DT40 TDP1 CPT 23µM, DT40 TDP1 no CPT 23µM
CCNC(=O)C1(C)CCN(C(=O)c2c(F)ccc(C)c2F)C1 (configuration not stated)	none (no result: TDP1 block)
COCCNc1nc(NCc2cc(-c3ccc(OC)cc3)no2)c2sccc2n1	DT40 TDP1 CPT inconclusive, DT40 TDP1 no CPT 18µM (no result: TDP1 block)
CC(C)OCCCNC(=O)c1ccc2c(=O)n(CCc3ccccc3)c(=O)[nH]c2c1	none
Cc1ccc(Cl)cc1NC(=O)Cn1c(=O)n(CCCS(=O)(=O)C2CCCCC2)c(=O)c2ccccc21	DT40 TDP1 CPT inconclusive, DT40 TDP1 no CPT inconclusive
CC(C)(C)NC(=S)NC(C)(C)C	none (no result: ClpP mod, TDP1 block)
COc1cc(/C=C2/NC(=O)NC2=O)cc(Br)c1OCc1ccccc1	DT40 TDP1 no CPT inconclusive (no result: ClpP mod)
NS(=O)(=O)c1ccc(CCNC(=S)NC(=O)c2ccccc2Br)cc1	none (no result: ClpP mod)
O=c1c2c([nH]c3ccccc13)C(=C1CCCC1)CC2	ClpP mod inconclusive, DT40 TDP1 CPT 23µM, TDP1 block inconclusive, DT40 TDP1 no CPT 21µM
CCOc1cc(NC(=S)NCC2CCCO2)c(OCC)cc1NC(=O)CC(C)C (configuration not stated)	none
Cc1cc(OCC(=O)OCC(=O)NCc2ccc3c(c2)OCO3)ccc1Cl	none
CCOC(=O)c1c(C)n(C)c2ccc(OCC(O)CN3C(=O)c4ccccc4S3(=O)=O)cc12 (configuration not stated)	DT40 TDP1 CPT 16.4µM, DT40 TDP1 no CPT 16.4µM
Cc1cc(C)c(C#N)c(N2CCN(Cc3ccc4c(c3)OCO4)CC2)n1	DT40 TDP1 CPT inconclusive, DT40 TDP1 no CPT inconclusive
CCCCCCCCCCCCC(=O)N1CCCC[C@H]1CNC(=O)[C@@H](N)CCCCN	DT40 TDP1 CPT 13µM, DT40 TDP1 no CPT 21µM (no result: ClpP mod)
C=CCNC(=S)Nc1ccc(OC)c(S(=O)(=O)N2CCOCC2)c1	none
COc1ccccc1C(=O)NC(=O)CSc1nnc2ccccn12	none
O=C(OCc1cn([C@H]2C[C@H](c3ccccc3)N(Cc3cccs3)C[C@@H]2O)nn1)c1ccccc1	DT40 TDP1 CPT inconclusive, DT40 TDP1 no CPT 21µM (no result: TDP1 block)
Cc1nc2ccc([N+](=O)[O-])cc2c(=O)n1Cc1cccc(Br)c1	DT40 TDP1 CPT inconclusive (no result: ClpP mod, TDP1 block)
CC1=C(C(=O)Nc2ccccc2Cl)C(c2cccc(O)c2)n2ncnc2N1 (configuration not stated)	none
COC(=O)c1ccc2c(=O)n(CCN3CCOCC3)c(SCC(=O)NCc3ccccc3)nc2c1	none (no result: ClpP mod)
COc1ccc(Cn2cc3c(-c4ccc(F)cc4)nnc-3c3cc(OC)c(OC)cc32)cc1	DT40 TDP1 CPT 4.1µM, DT40 TDP1 no CPT 4.1µM
CN1CCN(c2ncnc3c2ncn3[C@H]2CN(Cc3ccc(-c4ccccc4)cc3)C[C@@H](CO)O2)CC1	DT40 TDP1 CPT inconclusive, DT40 TDP1 no CPT inconclusive (no result: TDP1 block)
Cn1c(=O)c(-c2cc(F)cc(F)c2)nc2cncnc21	none (no result: ClpP mod, TDP1 block)
O=C1NC[C@H](CCCCN2CCN(Cc3ccccc3)C(=O)C2=O)N(CC2CCCCC2)C1=O	none (no result: TDP1 block)
Cc1ccc(CNc2ccc3c(c2)ncn3C(C)(C)C)cc1	DT40 TDP1 CPT inconclusive, DT40 TDP1 no CPT inconclusive
Cc1cccc2cc(CN(C(=O)c3ccc(N4CCCCC4)cc3)C3CC3)c(N3CCC(O)CC3)nc12	none (no result: ClpP mod, TDP1 block)
O=C(Nc1ccc(Cl)cc1Cl)c1cc(S(=O)(=O)N2CCC3(CC2)OCCO3)ccc1F	DT40 TDP1 CPT 16µM, DT40 TDP1 no CPT 16µM
COc1ccc(-n2nc(C(=O)O)c3csc(N)c3c2=O)cc1	none (no result: ClpP mod, DT40 TDP1 CPT, DT40 TDP1 no CPT)
C=CC[C@H](CC(=O)N(CCO)Cc1ccccc1)C(=O)N[C@H](COC(=O)[C@@H](CC=C)CC(=O)OC(C)(C)C)Cc1c[nH]c2ccccc12	DT40 TDP1 CPT 23µM, DT40 TDP1 no CPT 16µM
CCOc1ccc(-n2cc(-c3ccccc3)c3c(NCCc4ccccc4)ncnc32)cc1	ClpP mod 25.1µM, DT40 TDP1 CPT inconclusive, DT40 TDP1 no CPT 23.1µM
CN(C(=O)CSc1nc2ccc(NC(=O)c3ccc(F)cc3)cc2s1)c1ccccc1	ClpP mod inconclusive, DT40 TDP1 CPT 16µM, DT40 TDP1 no CPT 15µM
Oc1ccc(Cl)cc1CN1CCOc2c(O)cc(-c3nc4ccccc4s3)cc2C1	DT40 TDP1 no CPT inconclusive (no result: ClpP mod, TDP1 block)
Cc1ccc(S(=O)(=O)N2[C@H](CC(=O)c3cccs3)OC[C@@H]2C)cc1	DT40 TDP1 CPT inconclusive, DT40 TDP1 no CPT 23µM (no result: TDP1 block)
C=C[C@@H]1c2cc(C)ccc2N(S(=O)(=O)c2ccc(C)cc2)[C@H](c2ccccc2C(F)(F)F)C1(C#N)C#N	DT40 TDP1 CPT 8.2µM, DT40 TDP1 no CPT inconclusive
Cc1cccc(N2CCN(C(=S)Nc3ccc4nc5n(c(=O)c4c3)CCCCC5)CC2)c1C	DT40 TDP1 CPT inconclusive, DT40 TDP1 no CPT 21µM (no result: ClpP mod)
CN(Cc1ccc2c(c1)CCCN2C)C(=O)[C@H]1O[C@@H](n2cnc3c(N)ncnc32)[C@H](O)[C@@H]1O	DT40 TDP1 no CPT inconclusive (no result: TDP1 block)
NNc1nc2ccc(F)cc2s1	DT40 TDP1 CPT inconclusive, DT40 TDP1 no CPT inconclusive
COCc1nc2ccccc2n1Cc1ccc(C(C)(C)C)cc1	DT40 TDP1 CPT 20.6µM, DT40 TDP1 no CPT 25.9µM
O=C1CS(=O)(=O)C2(C(=O)N(Cc3cccc(F)c3)c3ccccc32)N1c1ccccc1 (configuration not stated)	DT40 TDP1 CPT inconclusive, DT40 TDP1 no CPT inconclusive
CCc1cccc(NC(=O)C2CCN(C(=O)c3cnn(-c4ccccc4)c3-n3cccc3)CC2)c1	DT40 TDP1 CPT 21µM, DT40 TDP1 no CPT 15µM
CN(C1=C(N2CCCCC2)C(=O)c2ccccc2C1=O)c1ccccc1	DT40 TDP1 CPT 15µM, DT40 TDP1 no CPT 21µM
Cn1c(N2CCN(C(c3ccccc3)c3ccccc3)CC2)nc2c1c(=O)[nH]c(=O)n2C	DT40 TDP1 CPT 21µM, DT40 TDP1 no CPT 18µM (no result: TDP1 block)
Cc1nc2c(C(=O)NCCC(C)C)c[nH]n2c(=O)c1Cl	ClpP mod 32µM
CCN(CC)c1cc(C)c2cc(NC(=O)/C=C/c3cc(OC)c(OC)c(OC)c3)ccc2n1	DT40 TDP1 CPT 6.5µM, DT40 TDP1 no CPT 7.3µM
COc1cc(C2c3c(oc4ccc(F)cc4c3=O)C(=O)N2c2nc(C)c(C)s2)cc(OC)c1OC (configuration not stated)	none
CCOC(=O)CC(S(=O)(=O)c1ccccc1)S(=O)(=O)c1ccccc1	DT40 TDP1 CPT 0.58µM, DT40 TDP1 no CPT 0.65µM (no result: TDP1 block)
Cc1cc(C2=NNC(=NC3CC3)SC2)c(C)n1-c1ccccc1F	DT40 TDP1 CPT 16µM, DT40 TDP1 no CPT 21µM

Screening results as filed in PubChem BioAssay.
